Assay outcomes from PubChem BioAssay.
This excerpt belongs to a sample that is enriched for hits.
LmPK inhibitor = blocks Leishmania mexicana pyruvate kinase activity; hit rate 0.37% among 290,000; Q27686; Potency, µM (series often up to 57.5 µM), for the others: at the top dose activity change, negative = inhibition, actives largely listed as inhibitors; purified LmPK, Kinase-Glo ATP luminescence, 1 h; also: potency is read from the fitted curve at half-maximal effect; % is scaled to controls: 0 for no effect and ±100 for the full control effect
Target sequence (Q27686 whole entry, looked up): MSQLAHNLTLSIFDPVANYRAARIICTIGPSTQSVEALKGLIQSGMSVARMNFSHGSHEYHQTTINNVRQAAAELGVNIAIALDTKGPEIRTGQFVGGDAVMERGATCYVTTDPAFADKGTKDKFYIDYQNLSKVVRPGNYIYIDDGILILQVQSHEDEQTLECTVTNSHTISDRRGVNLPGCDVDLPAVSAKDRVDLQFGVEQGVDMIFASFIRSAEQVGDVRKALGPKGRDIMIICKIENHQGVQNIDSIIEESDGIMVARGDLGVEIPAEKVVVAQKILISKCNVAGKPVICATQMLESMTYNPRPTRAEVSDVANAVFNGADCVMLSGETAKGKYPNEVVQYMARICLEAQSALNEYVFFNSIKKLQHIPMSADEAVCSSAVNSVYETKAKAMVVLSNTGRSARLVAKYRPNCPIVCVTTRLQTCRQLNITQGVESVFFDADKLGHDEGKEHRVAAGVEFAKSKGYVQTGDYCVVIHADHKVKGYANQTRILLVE
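Screened at intermediate enzyme activity to detect both inhibitors and activators: LmPK at 0.1 nM, with a 0.5 nM enzyme column as activation reference. PEP 0.5 mM, ADP 0.1 mM; ATP detected by luminescence after 1 h.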
Giardia FBPA inh = blocks Giardia fructose-bisphosphate aldolase activity. A8B2U2. purified Giardia FBPA. Potency, µM (doses to about 59.6 µM), for the others: at the highest dose activity, negative = inhibition, hits mostly inhibitors. hit rate 0.71% among 290,000; also: potency is read from the fitted curve at half-maximal effect; % is scaled to controls: 0 for no effect and ±100 for the full control effect; nearly all actives have a fitted effect of over 55% in size
Target sequence (A8B2U2 whole entry, looked up): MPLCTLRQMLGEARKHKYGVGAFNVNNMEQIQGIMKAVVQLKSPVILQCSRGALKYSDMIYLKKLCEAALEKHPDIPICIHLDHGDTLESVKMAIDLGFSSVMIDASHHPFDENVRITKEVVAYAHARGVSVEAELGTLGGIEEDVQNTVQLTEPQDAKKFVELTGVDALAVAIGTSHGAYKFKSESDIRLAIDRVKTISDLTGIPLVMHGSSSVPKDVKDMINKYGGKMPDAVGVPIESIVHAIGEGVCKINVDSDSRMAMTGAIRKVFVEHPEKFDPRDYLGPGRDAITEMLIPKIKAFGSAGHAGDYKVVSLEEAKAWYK
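Giardia FBPA (40 nM reagent) was preincubated 10 min at RT with compound (up to 57.5 uM final), then substrate plus GAPDH/TPI/NAD/arsenate coupling system with diaphorase/resazurin was added; resorufin fluorescence (525/598 nm) was read after 20 min.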
RE007 growth inh = less growth of the S. pombe RE007 Vpr strain; Potency, µM (doses to about 92.2 µM), for the others: at the highest dose activity change, negative = less growth, actives largely listed as inhibitors; S. pombe RE007 Vpr strain, BacTiter-Glo ATP luminescence, 24 h; AID 651644; hit rate 0.21% among 360,000; active = well fitted falling curve with a large enough effect; inconclusive = small, poorly fitted or top-dose-only effect; inactive = no such curve, though single readings can be large or run the other way; also: potency is read from the fitted curve at half-maximal effect; % is scaled to controls: 0 for no effect and ±100 for the full control effect; nearly all actives have a fitted effect of over 50% in size
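Fission yeast strain RE007, carrying one chromosomally integrated HIV-1 vpr copy, was seeded at OD 0.01 in PMG+AL medium with 23 nL pinned compound. After 24 h at 30 °C and 99% humidity, viability was read by BacTiter-Glo luminescence.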
Shiga inhibitor = inhibitors of Shiga toxin in Vero cells; Vero cells, Shiga toxin protein synthesis inhibition reporter; inhibition, % at 38.7 µM; hit rate 9.2% among 290,000; AID 2315; in the data active = inhibition mostly above about 28%, no sharp cut-off; inactive = mostly below about 43%; also: 0% is about no effect
Tb PYK inh = blocks Trypanosoma brucei pyruvate kinase | Potency, µM (doses to about 76.8 µM), for inactives: at the top dose activity, negative = inhibition, actives largely listed as inhibitors | AID 624173 | hit rate 0.12% among 410,000 | TbPYK enzyme, Kinase-Glo Plus ATP luminescence, 45 min | Q57TT1; also: potency is read from the fitted curve at half-maximal effect; % is scaled to controls: 0 for no effect and ±100 for the full control effect; nearly all actives have a fitted effect of over 50% in size
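Screened from lowest to highest concentration, compounds were pinned into TbPYK/substrate mixtures, and ADP (130 uM final) was added. Plates sat at room temperature for 45 min prior to Kinase-Glo Plus detection by luminescence.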
Cycloheximide cs = counter-screen hit for Shiga toxin inhibitors, cycloheximide; AID 2314; max response, %; cell reporter, cycloheximide protein synthesis inhibition counterscreen; hit rate 12% among 300,000; in the data active = max response mostly above about 13%, no sharp cut-off; inactive = mostly below about 14%; also: read at 38.3 µM for the half of the compounds with a filed dose; 0% is about no effect
* = called active by the depositor; ? = inconclusive; . = no result given; + = active, no number; [ ] = another dose, or the depositor's remark. Unless noted, calls follow the shape of the dose curve; as a rule, active = well fitted curve in the direction sought with a large enough effect; inconclusive = small, poorly fitted or top-dose-only effect, or another doubt; inactive = no such curve, though single readings can be large; an effect the other way counts as inactive or inconclusive.

SMILES	LmPK inhibitor	Giardia FBPA inh	RE007 growth inh	Shiga inhibitor	Tb PYK inh	Cycloheximide cs
O=C(Cc1ccc(Cl)cc1)Nc1cccc(-c2nnc(-c3ccco3)o2)c1	1.9%	3.7%	14.5%	-2.9	-1.7%	3.5
O=C(CCc1ccccc1)Nc1ccc(NC(=O)c2ccco2)cc1	3.3%	-0.5%	-1.6%	39.1	-0.7%	-2.3
CCN(CC)c1cc(C)c2cc(NC(=O)c3cccs3)ccc2n1	6.0%	-6.8%	1.7%	39.9	1.4%	22.7*
O=c1cc(CN2CCCc3ccccc32)nc2sccn12	1.3%	?	-2.1%	58.6	1.4%	23.9*
COc1ccc2c(c1)CCc1sc(NC(=O)c3ccco3)nc1-2	3.9%	?	-23.6%	128.9*	-7.0%	49.6*
CCSc1nnc(NC(=O)c2cc(C)oc2C)s1	-14.5%	-10.0%	-6.2%	59.4*	1.0%	38.4*
COc1cccc(Cn2c(=O)c(-c3ccc(Cl)cc3)nc3cncnc32)c1	.	-1.4%	.	.	.	.
Nc1ccc(NC(=O)Nc2ccc(N)cc2)cc1	0.1%	0.5%	.	28.8*	-1.2%	17.4*
CCc1ccc(OCc2nc(-c3ccc(OC)c(OC)c3)no2)c(Br)c1	.	.	.	.	0.1%	.
C/C(CC(=O)Nc1ccc(N(C)C)cc1)=N\NC(=O)c1ccccc1O	6.1%	-22.6%	-19.3%	.	-2.1%	16.3*
O=C(Nc1ccc2oc(-c3cc(Br)ccc3Cl)nc2c1)c1ccc2ccccc2c1	.	.	.	.	-1.2%	.
COc1ccccc1/C=N/N(C(C)=O)c1nc(-c2ccc(F)cc2)cs1	2.9%	1.6%	-10.0%	41.2	1.8%	29.8*
COC(=O)c1cc(C)nc2c1c(=O)nc(SCc1ccccc1C)n2C1CC1	.	.	.	.	-3.0%	.
CCCCCCCCN=C(N)c1ccc(C(=O)OCC2CCCCC2)cc1	.	-4.6%	.	-18.1	.	-17.7
Clc1ccc(OCc2nnc(-c3ccccc3Br)o2)c(Cl)c1	5.6%	7.7%	2.6%	83.2*	-2.0%	38.6*
O=[N+]([O-])c1ccc(COc2ccccc2/C=N/O)cc1	-3.0%	1.6%	-9.0%	89.5*	-3.2%	44.9*
O=[N+]([O-])c1ccccc1C=NN1CCCCCC1	.	.	-22.0%	.	-1.8%	.
COc1ccccc1OCC(=O)Nc1cccc(-c2nnc(-c3ccco3)o2)c1	2.7%	0.6%	4.5%	81.9*	-17.1%	35.6*
C=CCNc1nc(-c2ccc(O)c(C(N)=O)c2)cs1	-4.7%	-18.9%	-18.2%	45.4	?	22.0*
CCc1nnc(N/N=C/c2ccc(-c3ccc([N+](=O)[O-])cc3)o2)n1N	-0.3%	4.46µM*	?	-2.8	-6.1%	11.8
CCOc1ccc(CNC(=O)c2cc3ccccn3n2)cc1	.	.	.	.	-9.6%	.
Cc1ccc(C(=S)NCS(=O)(=O)c2ccc(C)cc2)cc1	9.4%	-9.6%	3.9%	74.8	4.1%	19.1*
CC(C)C(NC(=O)C(Cc1ccc(O)cc1)NC(=O)C(NC(=O)C(F)(F)F)C(C)C)C(=O)O (centres undefined)	.	0.4%	.	.	.	.
O=[N+]([O-])c1ccc(O)c(-c2nn[nH]n2)c1	-12.6%	?	-26.4%	53.1*	?	37.4*
Cc1ccc(CSC2=Nc3ccccc3C3=NC(CC(=O)NCc4ccco4)C(=O)N23)cc1 (centres undefined)	2.6%	?	5.0%	67.9*	1.0%	37.6*
SMILES	LmPK inhibitor	Giardia FBPA inh	RE007 growth inh	Shiga inhibitor	Tb PYK inh	Cycloheximide cs
CC(=O)c1ccc(N2CCN(C(=O)Nc3cn(CC(C)C)c(=O)c4ccccc34)CC2)cc1	.	.	.	.	-4.2%	.
Clc1ccc(-c2csc(N/N=C/c3cccnc3)n2)c(Cl)c1	2.3%	0.8%	26.3%	-2.9	0.5%	-1.8
COc1ccc(-c2csc(/C(C#N)=C\c3cccc([N+](=O)[O-])c3)n2)cc1	-2.5%	3.3%	.	-8.1	.	0.5
CC(=O)N1CCc2c(sc3c2c(=O)n(-c2ccc(C)cc2)c(=O)n3Cc2c(F)cccc2Cl)C1	.	.	.	.	-3.2%	.
O=C(NCCOc1ccccc1)C(=O)NCC1CCCO1 (centres undefined)	0.1%	2.6%	0.4%	36.9*	2.7%	11.6*
O=S(=O)(c1ccc(Cl)cc1)c1nnn2c1nc(NCc1cccs1)c1sccc12	.	.	.	.	-5.0%	.
CCN(c1ccccc1)S(=O)(=O)c1ccc(OC)c(NC(=O)CNCCc2ccccc2)c1	4.5%	?	5.9%	36.2	2.7%	24.6*
NC(=O)C1CCN(c2nc(-c3ccc4c(c3)OCCO4)cs2)CC1	.	.	.	.	-24.2%	.
COc1ccc(/C(N)=N/OC(=O)c2ccc3ccccc3c2)cc1OC	.	.	18.2%	.	0.6%	.
Cc1ccc(SCCN2CCC(C)CCC2=O)cc1 (centres undefined)	-7.1%	2.5%	5.2%	37.6*	-3.9%	29.2*
C/C(=N\NC(=O)c1nn(C)cc1Br)c1cccc(NC(=O)C(C)(C)C)c1	-0.5%	0.1%	-11.4%	97.9*	1.8%	32.0*
CCc1cc2c(cc3c(=O)n(CC(=O)NCCc4ccc(OC)cc4OC)nc(CC)n32)s1	.	.	.	.	-11.3%	.
O=C(NNC(=O)c1ccccn1)c1ccc(OC(F)F)cc1	.	.	?	.	-5.6%	.
COc1ccc2c(c1)-c1nc(NC(=O)c3cccs3)sc1CC2	1.4%	-25.3%	-10.5%	75.5*	-7.9%	24.3*
Cc1nnc(C)n1/N=C/c1ccc2c(c1)OCCO2	-0.2%	6.0%	-13.5%	-10.6	-2.6%	3.4
CCn1c(SCC(=O)c2ccccc2)nc2sc3c(c2c1=O)CCN(C)C3	-1.4%	-1.1%	-8.7%	69.9*	0.1%	12.0*
CSCC[C@H](NC(=O)[C@H](CC(C)C)N(C)C(=O)[C@@H]1CCCN1C(=O)[C@H](Cc1ccccc1)NC(=O)[C@H](Cc1ccccc1)NC(=O)CCC(C)N)C(=O)O (some centres undefined)	.	-8.7%	.	-4.0	.	-6.0
O=C(c1ccccc1)N1CCc2ccccc21	-1.4%	-8.4%	0.0%	20.0	5.6%	18.7
COc1ccccc1NC(=O)Nc1nc(C(N)C(C)C)cs1 (centres undefined)	.	.	-6.1%[18.4 µM]	.	0.4%	.
CC(C)COc1ccc(C(=O)Nc2ccc(NC(=O)c3ccco3)c(Cl)c2)cc1	5.0%	7.1%	-15.0%	6.5	-0.3%	13.5
NC(=O)c1sc2nc(-c3ccco3)ccc2c1N	-6.4%	-20.2%	-1.0%	110.2*	-16.0%	37.3*
O=C(CSc1oc(-c2ccc(F)cc2)nc1S(=O)(=O)c1ccccc1)NC1CCCCC1	.	.	.	.	-8.1%	.
O=C(NCCCN1CCOCC1)c1ccc(Cl)cc1	.	.	.	.	6.9%	.
CCc1nc(Nc2ccc3c(c2)OCO3)c2oc3ccccc3c2n1	-2.3%	-24.3%	3.9%	62.3*	-8.1%	12.5*
COCCNC(=S)N1CCC(C(=O)c2ccc3c(c2)OCCO3)CC1	-4.3%	4.1%	2.0%	74.2	-2.1%	45.7*
Cc1ccc(-n2nc(C(=O)N3CCN(c4cccc(C(F)(F)F)c4)CC3)c3c4ccccc4n(C)c3c2=O)cc1	.	.	.	.	-5.3%	.
CCOC(=O)c1cc(-c2ccc(F)cc2)n(CCC(=O)NC2CCCCC2)c1C	.	.	.	.	2.8%[15.4 µM]	.
S=c1[nH]nc(-c2ccco2)n1/N=C/c1ccccc1Cl	-8.0%	-1.2%	4.2%	19.6	?	-4.1
CCCCC(=O)N/N=C/c1sccc1C	1.3%	4.2%	1.1%	-13.0	-4.8%	8.6
